# Screens deposited in PubChem BioAssay by Sanford-Burnham Center for Chemical Genomics.
# The list is not random: actives were taken first. Their share in the collection is about 3.1%.
# HIF-2a block: inhibitors of HIF-2a; 360,000 compounds, 0.72% hits; 786-0 RCC cells HIF-2a reporter, luciferase luminescence, overnight; AID 624352; inhibition, % at 18.8 µM;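 active = inhibition of the luminescence signal of 40% or more relative to plate controls, in a single-dose primary screen at 18.75 µM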
# CF NFkB inh: blocks PAF-induced NF-kB reporter in cystic fibrosis cells; KKLEB NF-kB-GFP reporter, GFP fluorescence overnight; inhibition, % at 5 µM; 360,000 compounds, 0.86% hits;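 active = at least 50% inhibition at 5 µM, scaled per plate between neutral and stimulator controls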;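 note: PAF is a Pseudomonas aeruginosa culture filtrate used as stimulus; plate controls were PAF-stimulated DMSO wells for no effect and unstimulated DMSO wells for full effect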
# KKLEB cytotox: reduces viability of KKLEB cystic fibrosis airway cells; KKLEB CF airway cells viability, ATPlite luminescence, overnight; active compounds read low; cells stimulated with P. aeruginosa culture filtrate; activity change (cytotoxicity), % at 5 µM; 360,000 compounds, 0.36% hits; AID 602141;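 active = corrected activity change at or below -50% at 5 µM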
# C8 TRAIL sens: sensitizes caspase-8 expressing cells to TRAIL; NB7+C8 cells + TRAIL, ATPlite viability luminescence; inhibition (viability loss, TRAIL sensitization), % at 10 µM; 360,000 compounds, 1% hits; AID 624354;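 active = compounds causing at least 50% loss of cell viability in the single-dose screen, relative to plate controls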
# Peg3 promoter: Peg3 promoter activity inhibition; HeLa PEG-Prom luciferase reporter, luminescence, overnight; inhibition, % at 20 µM; 360,000 compounds, 1.7% hits; AID 588405;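 active = inhibition of at least 50% at 20 µM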
# PPC-1+TRAIL kill: PPC-1 cancer cell killing with TRAIL present. 220,000 compounds, 0.41% hits. cell killing (% activity), % at 4 µM or 5 µM. PPC-1 cells + TRAIL, ATPLite viability luminescence;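 active = cell killing above 50% in the first pass at 4 µM, then a duplicate retest at 5 µM averaging 50% or more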;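 note: plate controls were cells with TRAIL plus DMSO for no effect and medium-only wells lacking cells for full effect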
# CF NFkB inh conf: CF NF-kB inhibition confirmation, single concentration; inhibition, % at 5 µM; 1,300 compounds, 64% hits; AID 602472; KKLEB CF airway cells, PAF-induced NF-kB-GFP fluorescence, overnight; shares compounds with CF NFkB inh; in the data active = inhibition above about 40%;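 note: stimulus PAF is a Pseudomonas aeruginosa filtrate and not platelet activating factor; plate controls were DMSO wells with stimulus for no effect and unstimulated DMSO wells for full effect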
# The depositor's hits bear a star; . = not tested or not shown.
SMILES,HIF-2a block,CF NFkB inh,KKLEB cytotox,C8 TRAIL sens,Peg3 promoter,PPC-1+TRAIL kill,CF NFkB inh conf
O=C1O/C(=C/c2ccccc2)c2ccccc21,-10,-2,2,-9,-8,7,.
COc1cc(/C=C2\SC(=Nc3ccccc3)NC2=O)cc(Cl)c1O,-14,24,-16,-2,13,.,.
CC(=O)OCC(=O)C1(O)CCC2C3CC(C)C4=CC(=O)C=CC4(C)C3C(O)CC21C (configuration not stated),18,65*,45,15,-18,.,4
CC1CC(C)CN(C(=O)COC(=O)c2ccc(S(=O)(=O)N(C)c3ccccc3)cc2)C1 (configuration not stated),7,-2,19,7,-13,.,.
C=CCn1c(-c2ccc(OC)cc2)nc2ccccc21,-156,15,4,11,-141,18,.
CCCCOc1ccc(S(=O)(=O)NC(=O)C2(C)CCN2C(=O)Cc2cccs2)cc1 (configuration not stated),13,-1,8,-9,-5,.,.
COc1ccc(C(=O)Oc2c(CN3CCOCC3)cc(Cl)c3cccnc23)cc1,19,10,-2,43,28,16,.
Cc1csc(NC(=O)c2ccc(C(=O)Nc3nc(C)cs3)cc2)n1,.,.,.,.,.,4,.
Cc1ccc(S(=O)(=O)NCCC2=CCCCC2)cc1,-6,8,8,-7,-12,.,.
C/C(=N/NC(=O)c1cc(-c2cccc([N+](=O)[O-])c2)n[nH]1)c1cccc(O)c1,14,57*,-12,5,12,1,37
NS(=O)(=O)c1ccc(CCNC(=O)c2cc(-c3ccc(Br)cc3)nc3ccccc23)cc1,-43,-27,7,5,-2,27,.
COc1cccc(N2CCN(c3c(C#N)c(C(F)(F)F)nn3C)CC2)c1,20,52*,-4,5,-4,2,61*
O=C(CC12CC3CC(CC(C3)C1)C2)Nc1nncs1,19,50*,-5,-14,36,.,61*
COCCNC(=O)C1CCCN(C(=O)c2cccnc2Oc2ccccc2)CC1 (configuration not stated),8,-1,24,1,6,.,.
CS(=O)(=O)c1ncc(Cl)c(C(=O)Nc2ccc(N3CCOCC3)cc2)n1,15,92*,-28,73*,104*,8,79*
COc1cccc(/C=N/Nc2nc3ccccc3[nH]2)c1O,-273,-34,0,44,-147,46,.
CCOc1ccccc1N(CC(=O)Nc1cccc2ccccc12)S(C)(=O)=O,9,11,-3,-10,15,.,.
CC(=O)Nc1ccc(Cc2ccc3[nH]c(=O)cc(C)c3c2)cc1,.,.,.,.,.,12,.
N#C/C(=C/c1ccco1)C(N)=S,20,-6,10,-10,9,33,.
Cc1ccc(NC(=O)CNC(=O)CN2C(=O)c3ccccc3C2=O)cc1,8,5,-10,-3,-11,.,.
COc1ccc(NC(=O)Cn2ncn3nc(-c4ccc(OC)cc4)cc3c2=O)cc1,-16,54*,-33,24,-11,.,55*
CCc1ccccc1NC(=O)CN1CCN(C(=O)CCC(=O)N2CCC(c3ccccc3)=N2)CC1,8,15,3,-8,7,.,.
CN1CCN(C(=S)NC(=O)c2ccc(C(C)(C)C)cc2)CC1,6,2,8,0,-5,17,.
CC1CCN(S(=O)(=O)N2CCC(C(=O)NC(C)c3ccccc3)CC2)CC1 (configuration not stated),10,12,-13,-31,1,.,.
CCCN(CC)c1ncnc2[nH]ncc12,14,81*,6,-22,16,.,63*
SMILES,HIF-2a block,CF NFkB inh,KKLEB cytotox,C8 TRAIL sens,Peg3 promoter,PPC-1+TRAIL kill,CF NFkB inh conf
CCCCN1C(=O)C(=O)c2cc(Cl)ccc21,9,63*,-8,12,-2,.,47*
Cc1ccc(NC(=O)Nc2cccc([N+](=O)[O-])c2)cc1F,-241,65*,-48,32,-183,12,52*
COc1cc(CNC[C@H]2O[C@@H](n3ccc(N)nc3=O)[C@H](O)[C@@H]2O)ccc1OCc1cccc(Cl)c1,-22,-36,14,-6,-8,.,.
CCC1=Nc2cc(C(=O)NCc3ccco3)ccc2Sc2ccc(C)cc21,35,52*,-28,-28,4,0,80*
COc1ccc(OC)c(C2CC(=O)c3c([nH]c(C(=O)OC(C)C)c3C)C2)c1 (configuration not stated),-38,61*,-12,18,-30,26,86*
CCOc1ccc(S(=O)(=O)N2CCCC(C(=O)NCC3CCCO3)C2)cc1 (configuration not stated),2,22,-12,-17,-4,.,.
COc1ccc(-c2coc3c(C(=O)NCc4ccc(C(F)(F)F)cc4)cccc23)c(C)c1,-4,12,-8,14,7,.,.
Brc1cccc(CSc2nnc(-c3ccncc3)o2)c1,-9,59*,10,-3,-3,-4,69*
CCN(CC)S(=O)(=O)c1ccc(NC(=O)Nc2cccc(C(F)(F)F)c2)cc1,29,61*,-49,69*,52*,2,81*
Cc1cc(C)c(C#N)c(SCC(=O)c2ccc(Cl)cc2Cl)n1,-16,72*,-5,35,60*,11,67*
O=C(NCc1ccccc1)C1=C[C@H](c2csc3ccccc23)C[C@H](OCc2ccc(CO)cc2)O1,23,53*,-48,23,34,5,60*
CC(C)CC1NC(=S)N(Cc2ccccc2)C1=O (configuration not stated),-11,58*,-17,0,99*,18,10
O=c1[nH]c(C2CCN(S(=O)(=O)c3ccc4c(c3)OCCO4)CC2)nc2c1nnn2Cc1c(F)cccc1Cl,22,68*,0,-27,56*,.,82*
COc1cccc(/C=N/n2c(N)c(S(=O)(=O)c3cccs3)c3nc4ccccc4nc32)c1OC,3,54*,15,10,4,10,11
O=C(Nc1ccc(-c2ccccc2)cc1)c1ccccc1,26,-8,-8,-8,-11,.,.
CC(C)(C)OC(=O)[C@H](Cc1ccccc1)NC(=O)c1nc[nH]c1C(=O)NCCCCCN,-15,-9,-10,-11,10,.,.
NC(=O)c1ccsc1NC(=O)c1ccc([N+](=O)[O-])o1,-22,59*,-29,36,47,.,-15
O=C(Cc1ccc(Br)cc1)Nc1ccc2[nH]ncc2c1,17,53*,-45,1,5,.,15
CCOC(=O)c1c(C)cc2c(CO)n[nH]c(=O)c2c1C,10,51*,-14,3,27,.,48*
COc1cccc(Nc2ncnc3ccc(Br)cc23)c1,11,62*,-14,-7,16,.,87*
